# Out of some 5,500 compounds screened, about 2,000 (36%) were called active. Not shown: some 18% with an inconclusive outcome. This is one part of the list. Values without a mark were called inactive. No stated cut-off is given here; in the data, active means normalized growth mostly below about 0.91 (no sharp cut-off); inconclusive means no clear call, values can overlap the other calls; inactive means mostly above about 0.92.
# Assay: chemical genetic growth profiling, strain panel (AID 1159580);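 further: tested at 20 µM; growth read once vehicle control cultures reached saturation at 30 °C; 1 = growth at the plate median or of vehicle wells; lower values mean less growth of the strain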
# Conditions: S. cerevisiae deletion strains, growth OD
# [1] = locus YHR030C, strain SLT2, hits give low values
# [2] = locus YHR079C, strain IRE1, hits give low values
# [3] = locus YJL095W, strain BCK1, hits give low values
# [4] = locus YJR066W, strain TOR1, hits give low values
# [5] = locus YLR113W, strain HOG1, hits give low values
# [6] = locus YNL183C, strain NPR1, hits give low values
# [7] = locus YOR231W, strain MKK1, hits give low values
# [8] = locus YPL256C, strain CLN2, hits give low values
structure (smiles),measurement,setting,value
C[C@H]1COC2=C1C(=O)C(=O)c1c2ccc2c1CCCC2(C)C,normalized growth,"locus YAL021C, strain ccr4, hits give low values",0.859 (active)
same,normalized growth,"locus YAL026C, strain drs2, hits give low values",0.583 (active)
same,normalized growth,"locus YAL030W, strain snc1, hits give low values",0.858 (active)
same,normalized growth,"locus YBL061C, strain skt5, hits give low values",0.725 (active)
same,normalized growth,"locus YBR009C, strain hhf1, hits give low values",0.534 (active)
same,normalized growth,"locus YBR023C, strain chs3, hits give low values",0.783 (active)
same,normalized growth,"locus YBR171W, strain sec66, hits give low values",0.808 (active)
same,normalized growth,"locus YBR231C, strain swc5, hits give low values",0.675 (active)
same,normalized growth,"locus YBR279W, strain paf1, hits give low values",0.725 (active)
same,normalized growth,"locus YCL011C, strain gbp2, hits give low values",0.65 (active)
same,normalized growth,"locus YCL016C, strain dcc1, hits give low values",0.691 (active)
same,normalized growth,"locus YCL061C, strain MRC1, hits give low values",0.668 (active)
same,normalized growth,"locus YCL069W, strain vba3, hits give low values",0.659 (active)
same,normalized growth,"locus YCR088W, strain abp1, hits give low values",0.866 (active)
same,normalized growth,"locus YDL005C, strain med2, hits give low values",0.828 (active)
same,normalized growth,"locus YDL040C, strain nat1, hits give low values",0.9 (active)
same,normalized growth,"locus YDR001C, strain nth1, hits give low values",0.913 (active)
same,normalized growth,"locus YDR069C, strain doa4, hits give low values",0.868 (active)
same,normalized growth,"locus YDR137W, strain rgp1, hits give low values",0.23 (active)
same,normalized growth,"locus YDR159W, strain sac3, hits give low values",0.301 (active)
same,normalized growth,"locus YDR195W, strain ref2",0.823 (active)
same,normalized growth,"locus YDR297W, strain sur2, hits give low values",0.75 (active)
same,normalized growth,"locus YDR334W, strain swr1, hits give low values",0.729 (active)
same,normalized growth,"locus YDR335W, strain msn5, hits give low values",0.658 (active)
same,normalized growth,"locus YDR392W, strain spt3, hits give low values",0.0851 (active)
same,normalized growth,"locus YEL003W, strain gim4, hits give low values",0.77 (active)
same,normalized growth,"locus YEL037C, strain rad23, hits give low values",0.883 (active)
same,normalized growth,"locus YEL061C, strain CIN8 (second series), hits give low values",0.527 (active)
same,normalized growth,"locus YER015W, strain faa2, hits give low values",0.845 (active)
same,normalized growth,"locus YER016W, strain bim1, hits give low values",0.666 (active)
same,normalized growth,"locus YER111C, strain swi4, hits give low values",0.478 (active)
same,normalized growth,"locus YER155C, strain BEM2 (second series), hits give low values",0.334 (active)
same,normalized growth,"locus YFR010W, strain ubp6, hits give low values",0.871 (active)
same,normalized growth,"locus YGL167C, strain pmr1, hits give low values",0.936
same,normalized growth,"locus YGL173C, strain kem1, hits give low values",0.801 (active)
same,normalized growth,"locus YGL227W, strain vid30, hits give low values",0.546 (active)
same,normalized growth,"locus YGL240W, strain doc1, hits give low values",0.649 (active)
same,normalized growth,"locus YGL253W, strain hxk2, hits give low values",0.545 (active)
same,normalized growth,"locus YHR013C, strain ard1, hits give low values",0.604 (active)
same,normalized growth,"locus YHR027C, strain rpn1, hits give low values",0.872 (active)
same,normalized growth,[1],0.139 (active)
same,normalized growth,[2],0.25 (active)
same,normalized growth,"locus YHR142W, strain chs7, hits give low values",0.379 (active)
same,normalized growth,"locus YJL092W, strain hpr5, hits give low values",0.871 (active)
same,normalized growth,"locus YJL095W, strain BCK1 (second series), hits give low values",0.408 (active)
same,normalized growth,[3],0.31 (active)
same,normalized growth,"locus YJL115W, strain asf1, hits give low values",0.886 (active)
same,normalized growth,"locus YJL129C, strain trk1, hits give low values",0.22 (active)
same,normalized growth,"locus YJL154C, strain vps35, hits give low values",0.913 (active)
same,normalized growth,"locus YJL164C, strain tpk1, hits give low values",0.69 (active)
same,normalized growth,"locus YJL166W, strain qcr8, hits give low values",0.349 (active)
same,normalized growth,[4],0.701 (active)
same,normalized growth,"locus YKL160W, strain elf1, hits give low values",0.462 (active)
same,normalized growth,"locus YKR026C, strain gcn3, hits give low values",0.853 (active)
same,normalized growth,"locus YKR091W, strain srl3, hits give low values",0.893 (active)
same,normalized growth,"locus YLL001W, strain dnm1, hits give low values",0.819 (active)
same,normalized growth,"locus YLL026W, hits give low values",0.843 (active)
same,normalized growth,"locus YLL041C, strain sdh2, hits give low values",0.901 (active)
same,normalized growth,"locus YLR027C, strain aat2, hits give low values",0.662 (active)
same,normalized growth,[5],0.208 (active)
same,normalized growth,"locus YLR221C, strain rsa3, hits give low values",0.662 (active)
same,normalized growth,"locus YLR258W, strain gsy2, hits give low values",0.723 (active)
same,normalized growth,"locus YLR262C, strain YPT6 (second series), hits give low values",0.2 (active)
same,normalized growth,"locus YLR320W, strain mms22, hits give low values",0.613 (active)
same,normalized growth,"locus YLR342W, strain FKS1, hits give low values",0.626 (active)
same,normalized growth,"locus YLR357W, strain rsc2, hits give low values",0.934
same,normalized growth,"locus YLR370C, strain arc18, hits give low values",0.806 (active)
same,normalized growth,"locus YLR384C, strain iki3, hits give low values",0.904 (active)
same,normalized growth,"locus YML120C, strain ndi1, hits give low values",0.371 (active)
same,normalized growth,"locus YMR058W, strain fet3, hits give low values",0.619 (active)
same,normalized growth,"locus YMR125W, strain sto1, hits give low values",0.476 (active)
same,normalized growth,"locus YMR129W, hits give low values",0.824 (active)
same,normalized growth,"locus YMR205C, strain PFK2, hits give low values",0.531 (active)
same,normalized growth,"locus YMR231W, strain pep5, hits give low values",0.714 (active)
same,normalized growth,"locus YNL071W, strain lat1, hits give low values",0.18 (active)
same,normalized growth,[6],0.666 (active)
same,normalized growth,"locus YNL209W, strain ssb2, hits give low values",0.817 (active)
same,normalized growth,"locus YNL248C, strain rpa49, hits give low values",0.735 (active)
same,normalized growth,"locus YNL322C, strain KRE1 (second series), hits give low values",0.801 (active)
same,normalized growth,"locus YNR049C, strain mso1, hits give low values",0.903 (active)
same,normalized growth,"locus YOR001W, strain rrp6, hits give low values",0.608 (active)
same,normalized growth,"locus YOR070C, strain gyp1, hits give low values",0.752 (active)
same,normalized growth,"locus YOR080W, strain dia2, hits give low values",0.912 (active)
same,normalized growth,"locus YOR083W, strain WHI5, hits give low values",0.712 (active)
same,normalized growth,"locus YOR106W, strain vam3, hits give low values",0.581 (active)
same,normalized growth,[7],0.213 (active)
same,normalized growth,"locus YOR265W, strain rbl2, hits give low values",0.895 (active)
same,normalized growth,"locus YOR270C, strain vph1, hits give low values",0.543 (active)
same,normalized growth,"locus YOR290C, strain snf2, hits give low values",0.775 (active)
same,normalized growth,"locus YPL051W, strain arl3, hits give low values",0.549 (active)
same,normalized growth,"locus YPL078C, strain atp4, hits give low values",0.453 (active)
same,normalized growth,"locus YPL106C, strain sse1, hits give low values",0.537 (active)
same,normalized growth,"locus YPL240C, strain hsp82, hits give low values",0.761 (active)
same,normalized growth,[8],0.19 (active)
Cc1cccc2c3c(ccc12)C1=C(C(=O)C3=O)C(C)CO1 (configuration not stated),normalized growth,[1],0.128 (active)
same,normalized growth,[2],0.174 (active)
same,normalized growth,[3],0.263 (active)
same,normalized growth,[4],0.756 (active)
same,normalized growth,[5],0.163 (active)
same,normalized growth,[6],0.72 (active)
same,normalized growth,[7],0.133 (active)
same,normalized growth,[8],0.141 (active)

# — PubChem BioAssay AID1159580 (chemical genetic matrix, 2015)
